# Several values for one entry are separate records, joined by “and”; a condition that tells them apart may be missing. Equal values may be shown once. Results filed as inconclusive are left out. A call without a number means that no potency is given here. Activity calls are given as the source filed them. Calls follow the shape of the full dose curve.
# Experiments:
# [1] = Primary qHTS for Huh7 cytotoxicity: counterscreen for inhibitors of MERS-S pseudotyped particle cell entry (AID 1479147); details: outcome: dose series up to 57.1 µM unless noted; also: potency is read from the fitted curve at half-maximal effect
# [2] = Primary qHTS for inhibitors of MERS-S pseudo-typed particle cell entry (AID 1479149); details: outcome: dose series up to 57.1 µM unless noted; also: nearly all actives have a fitted effect of over 60% in size; also: potency is read from the fitted curve at half-maximal effect
# [3] = Primary qHTS for Vero E6 cytotoxicity: counterscreen for inhibitors of SARS-S pseudo-typed particle cell entry (AID 1479150); details: outcome: dose series up to 57.1 µM unless noted
# [4] = Cytotoxicity counterscreen for inhibitors of SARS-CoV-2 cell entry (AID 1645845); details: outcome: dose series up to 57.1 µM unless noted; also: nearly all actives have a fitted effect of over 50% in size; also: potency is read from the fitted curve at half-maximal effect
# Method in brief: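 Counterscreen run in the same HEK293-ACE2 line as the pseudotyped-particle entry assay, without particles. Viability after 48 h at 37 C was read as ATP luminescence, scaled between cell-containing and cell-free wells.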
# [5] = Primary qHTS to identify inhibitors of SARS-CoV-2 cell entry (AID 1645846); details: SARS-CoV-2 pseudovirus cell entry assay, luminescence; activity change, negative = inhibition: at 57.1 µM (top of the series) unless noted; also: nearly all actives have a fitted effect of over 45% in size; also: potency is read from the fitted curve at half-maximal effect
# Method in brief: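 Using luciferase-reporting pseudoviruses carrying Wuhan-Hu-1 spike, the screen tracks entry into stably ACE2-expressing cells over 48 hr. Activity is expressed relative to spike particles versus particles lacking any fusion protein.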
smiles,measurement,setting,value
NC(=O)C1(N2CCCCC2)CCN(CCCN2c3ccccc3CCc3ccccc32)CC1,Potency,[1],28.2 µM (active)
same,Potency,[2],8.91 µM (active)
same,Potency,[3],inactive
same,Potency,[4],31.6 µM (active)
COc1ccc(CNc2nc(N3CCC[C@H]3CO)ncc2C(=O)NCc2ncccn2)cc1Cl,Potency,[1],inactive
same,Potency,[2],inactive
same,Potency,[3],inactive
same,Potency,[4],inactive
same,Potency,[5],inactive
CC(C)CC(NC(=O)CNC(=O)C(Cc1ccc(O)cc1)NC(=O)C(CO)NC(=O)C(Cc1c[nH]c2ccccc12)NC(=O)C(Cc1cnc[nH]1)NC(=O)C1CCC(=O)N1)C(=O)NC(CCCN=C(N)N)C(=O)N1CCCC1C(=O)NCC(N)=O (centres undefined),Potency,[1],inactive
same,Potency,[2],inactive
same,Potency,[3],inactive
same,Potency,[4],inactive
same,"activity change, negative = inhibition",[5],-25.2%
N=C1CCCN1Cc1[nH]c(=O)[nH]c(=O)c1Cl,Potency,[1],inactive
same,Potency,[2],inactive
same,Potency,[3],inactive
same,Potency,[4],inactive
same,"activity change, negative = inhibition",[5],-1.38%
CCC(c1ccccc1)c1noc(CCN(CC)CC)n1 (centres undefined),Potency,[1],inactive
same,Potency,[2],inactive
same,Potency,[3],inactive
same,Potency,[4],inactive
same,"activity change, negative = inhibition",[5],-15.7%
N=c1ccn2c(n1)O[C@@H]1[C@@H](O)[C@H](CO)O[C@@H]12,Potency,[1],inactive
same,Potency,[2],8.91 µM (active)
same,Potency,[3],inactive
same,Potency,[4],inactive
same,Potency,[5],2.51 µM (active)
O=P(O)(O)OC1C(OP(=O)(O)O)C(OP(=O)(O)O)C(OP(=O)(O)O)C(OP(=O)(O)O)C1OP(=O)(O)O (centres undefined),Potency,[1],inactive
same,Potency,[2],inactive
same,Potency,[3],inactive
same,Potency,[4],inactive
same,"activity change, negative = inhibition",[5],-23.6%
CC(C)(C)CC(C)(C)c1cc(Cc2cc(C(C)(C)CC(C)(C)C)cc(-n3nc4ccccc4n3)c2O)c(O)c(-n2nc3ccccc3n2)c1,"activity change, negative = cytotoxicity",[1],1.83% [at 5.34 µM] (inactive)
same,outcome,[2],inactive [at 5.34 µM]
same,"activity change, negative = cytotoxicity",[3],-1.1% [at 5.34 µM] (inactive)
same,outcome,[4],inactive [at 5.25 µM]
same,"activity change, negative = inhibition",[5],-28.1% [at 5.25 µM]
CC(C)c1nc(N(C)S(C)(=O)=O)nc(-c2ccc(F)cc2)c1/C=C/[C@@H](O)C[C@@H](O)CC(=O)O,Potency,[1],inactive
same,Potency,[2],inactive
same,Potency,[3],inactive
same,Potency,[4],inactive
same,Potency,[5],inactive
CC#CCC(C)[C@H](O)/C=C/[C@@H]1[C@H]2c3cccc(CCCC(=O)O)c3O[C@H]2C[C@H]1O (some centres undefined),Potency,[1],inactive
same,Potency,[2],inactive
same,Potency,[3],inactive
same,Potency,[4],inactive
same,"activity change, negative = inhibition",[5],-5.27%
CS(=O)(=O)Nc1cc2occ(NC=O)c(=O)c2cc1Oc1ccccc1,Potency,[1],inactive
same,Potency,[2],inactive
same,Potency,[3],inactive
same,Potency,[4],inactive
same,"activity change, negative = inhibition",[5],-19.1% and -29.3%
COc1ccc(-c2noc(CC(=O)O)c2-c2ccc(OC)cc2)cc1,Potency,[1],inactive
same,Potency,[2],inactive
same,Potency,[3],inactive
same,Potency,[4],inactive
same,"activity change, negative = inhibition",[5],-24.5%
CCCC1CC(C(=O)NC(C(C)Cl)C2OC(SC)C(OP(=O)(O)O)C(O)C2O)N(C)C1 (centres undefined),Potency,[1],inactive
same,Potency,[2],inactive
same,Potency,[3],inactive
same,Potency,[4],inactive
same,"activity change, negative = inhibition",[5],-28.7% [at 27.1 µM]
Cc1ccccc1-c1cc(N2CCN(C)CC2)ncc1N(C)C(=O)C(C)(C)c1cc(C(F)(F)F)cc(C(F)(F)F)c1,Potency,[1],inactive
same,Potency,[2],inactive
same,Potency,[3],inactive
same,Potency,[4],inactive
same,"activity change, negative = inhibition",[5],3.24%
CNc1ncc(-c2ccc3c(=O)c(C(=O)O)cn(C4CC4)c3c2C)cc1C,Potency,[1],inactive
same,Potency,[2],inactive
same,Potency,[3],inactive
same,Potency,[4],inactive
same,"activity change, negative = inhibition",[5],-15.2% [at 19 µM]
C[C@]12C=CC(=O)C=C1CC[C@@H]1[C@@H]2[C@@H](O)C[C@@]2(C)[C@H]1CC[C@]2(O)C(=O)COP(=O)(O)O,"activity change, negative = cytotoxicity",[1],-13.3% [at 11.4 µM] (inactive)
same,"activity change, negative = inhibition",[2],-22% [at 11.4 µM] (inactive)
same,"activity change, negative = cytotoxicity",[3],-2.88% [at 11.4 µM] (inactive)
same,"activity change, negative = cytotoxicity",[4],-0.915% [at 11.3 µM] (inactive)
same,"activity change, negative = inhibition",[5],-19.2% [at 11.3 µM]
O=C(O)C(O)C(O)C(=O)O (centres undefined),Potency,[1],inactive
same,Potency,[2],inactive
same,Potency,[3],inactive
same,Potency,[4],inactive
same,"activity change, negative = inhibition",[5],-16.3%
CCCCCC(O)/C=C/[C@@H]1C(CCCCCCC(=O)O)C(=O)C[C@@H]1O (some centres undefined),Potency,[1],inactive
same,Potency,[2],inactive
same,Potency,[3],inactive
same,Potency,[4],inactive
same,"activity change, negative = inhibition",[5],-20.3%
CC(C)N=c1cc2n(-c3ccc(Cl)cc3)c3ccccc3nc-2cc1Nc1ccc(Cl)cc1,Potency,[1],inactive
same,Potency,[2],inactive
same,Potency,[3],inactive
same,Potency,[4],inactive
same,"activity change, negative = inhibition",[5],-33.7%
